# PTEN del growth: PTEN-deleted cell growth suppression; 140,000 tested, 1.2% active; viability, % at 10 µM; HCT116 PTEN-null viability, CellTiter-Glo, 60 h; stronger effect = lower value; AID 827;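 active = viability at or below a set limit, 4 SD under the median of all tested compounds, cut at about 3.7% in these data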;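 also: PTEN knockout HCT116 line with beta catenin targeted HCT116 as companion control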
# bCat KO growth: beta-catenin-lacking colon tumor cell growth suppression | viability, % at 10 µM | AID 818 | HCT116 beta-catenin knockout viability, CellTiter-Glo, 60 h; stronger effect = lower value | 140,000 tested, 1.5% active;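 active = viability at or under a set limit, the compound median less 4 SD, cut at about 6% in these data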
# WT yeast gro inh: growth inhibition of WT yeast, mitochondrial fusion screen; mitochondrial fusion phenotypic screen, WT strain; inhibition, % at 10 µM; 190,000 tested, 2.1% active; AID 1362; in the data active = inhibition above about 58%; tested in S. cerevisiae
# hDAT+cocaine: modulates human dopamine transporter uptake under cocaine; Q01959; LLC-PK1 hDAT cells, [14C]-dopamine uptake with cocaine IC80; actives deviate in either direction; B-score at 10 µM; 110,000 tested, 1.3% active; AID 449768;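 active = Z score or B-score, a plate-position-corrected score, falls beyond the plate's 99.7% confidence bounds, in either direction; inactive = both scores lie inside the 99.7% bounds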
# Target sequence (Q01959 whole entry, looked up): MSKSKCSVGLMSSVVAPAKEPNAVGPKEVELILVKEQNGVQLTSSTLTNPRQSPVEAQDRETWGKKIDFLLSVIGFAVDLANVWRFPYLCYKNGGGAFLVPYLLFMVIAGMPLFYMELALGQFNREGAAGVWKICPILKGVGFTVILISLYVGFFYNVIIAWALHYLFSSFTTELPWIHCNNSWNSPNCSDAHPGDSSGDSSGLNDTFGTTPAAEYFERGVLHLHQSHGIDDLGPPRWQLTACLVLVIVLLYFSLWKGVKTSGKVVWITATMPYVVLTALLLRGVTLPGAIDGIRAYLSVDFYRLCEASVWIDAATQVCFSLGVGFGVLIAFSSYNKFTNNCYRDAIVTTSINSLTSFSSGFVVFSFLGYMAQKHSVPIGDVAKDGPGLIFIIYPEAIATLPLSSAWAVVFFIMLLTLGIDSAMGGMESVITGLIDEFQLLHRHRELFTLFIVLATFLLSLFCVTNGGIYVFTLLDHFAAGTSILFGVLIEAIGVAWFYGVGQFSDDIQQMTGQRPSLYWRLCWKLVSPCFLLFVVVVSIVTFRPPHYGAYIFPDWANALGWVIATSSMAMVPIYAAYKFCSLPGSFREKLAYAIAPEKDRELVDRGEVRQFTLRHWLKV
# Hits are given with their value; . = inactive; / = not tested or not shown. Sampled rows, rich in hits. Any-hit rate of the full collection: about 3.6%.
SMILES,PTEN del growth,bCat KO growth,WT yeast gro inh,hDAT+cocaine
CN(C)CCCNS(=O)(=O)c1ccc(N2CCC(c3ccc(Cl)cc3)=N2)cc1,1.1,1.2,/,.
CCOC(=O)N1CCN(C(=O)c2oc3ccc(S(=O)(=O)N4CCOCC4)cc3c2C)CC1,.,.,.,.
CCN(Cc1ccccc1)c1ccc(/C=N/N=C(N)N)cc1,1.7,1.4,.,/
CCOc1ccccc1NC(=O)c1ccc(NC(=O)c2ccco2)cc1,.,.,.,3.9
N/C(=N\OC(=O)C(c1ccccc1)c1ccccc1)c1ccccn1,.,.,.,.
CSc1ccc(CNc2ccc(C)cc2)cc1,.,.,.,.
Cc1oncc1C(=O)NC1CCCCC1,/,/,.,/
CC(C)=CCCC(C)CN1CCC(N2CCC(C(=O)NC(C)C)CC2)CC1 (centres undefined),/,/,.,/
Cc1cc(C(=O)OCC(=O)c2cccc([N+](=O)[O-])c2)c2ccccc2n1,.,.,.,/
Cc1conc1NC(c1cccs1)c1ccc2cccnc2c1O (centres undefined),2.6,3.5,.,.
CC[C@H](C)C(C(=O)N1CCN(C(=O)OC(C)(C)C)CC1)n1cc(C(CC(C)C)NC(=O)OC(C)(C)C)nn1 (some centres undefined),/,/,.,.
CCC(CC)C(=O)OCC(=O)Nc1cccc([N+](=O)[O-])c1,/,/,.,/
Cc1ccc2[nH]c3c(N4CCCCCC4)ncnc3c2c1,.,5.1,.,/
C/C(=N\NC(=O)C(c1ccccc1)c1ccccc1)c1ccccn1,.,4.3,.,/
COc1cc2nc(C3CCC3)nc(N3CCN(c4ccccn4)CC3)c2cc1OC,.,.,.,/
C=CCC(NCc1ccco1)c1ccc(OC)cc1OC (centres undefined),.,.,.,.
COC(C[C@H](O)C[C@@H](O)COCc1ccccc1)OC,/,/,/,.
C=C1CCN([C@@H](Cc2ccccc2)C(=O)NCCC(C)C)S(=O)(=O)c2ccccc21,/,/,/,.
COC(=O)c1cc2c(ccn2-c2ccc(F)cc2)n1Cc1ccc(OC)cc1,.,.,.,/
CCC(Sc1nc2cc3c(cc2c(=O)n1Cc1ccco1)OCO3)C(=O)Nc1cccc(OC)c1 (centres undefined),1.7,1.7,.,.
CCN(CC)CCn1c(=N)n(CC(O)COc2cccc(C)c2)c2ccccc21 (centres undefined),/,/,.,/
N=C1/C(=C\c2ccc(OCc3ccccc3)cc2)C(=O)N=C2SC(N3CCCC3)=NN12,/,/,.,.
O=c1cc(C(Cl)(Cl)Cl)oc2c1ccc1ccccc12,2.6,2.5,78,.
Cc1ccc(OCC(O)Cn2c(=N)n(Cc3ccccc3)c3ccccc32)cc1 (centres undefined),1.6,1.4,.,.
O=C(Nc1ccc(NC(=O)C23CC4CC(CC(C4)C2)C3)cc1)c1cc(F)c(F)cc1Cl,.,.,.,/
SMILES,PTEN del growth,bCat KO growth,WT yeast gro inh,hDAT+cocaine
O=C(CSc1nnc(SCc2cccc3ccccc23)s1)Nc1ccc(C(=O)O)cc1,/,/,.,/
COc1ccc(N(C(=O)CCl)C(C(=O)NC2CCCCC2)c2cccnc2)cc1 (centres undefined),2.5,2.8,.,/
Cc1ccc(CNCC(O)(c2ccccc2)c2ccc(F)cc2)cc1 (centres undefined),.,.,75,/
CCOC(=O)Cn1c(-c2ccccn2)nc2ccccc21,.,.,.,.
Cc1cc(/C=N/n2cnnc2)c(C)n1-c1ccc(OCc2ccc(Cl)cc2Cl)cc1,.,3.7,.,.
Cc1ccc(OCc2n[nH]c(=S)n2-c2ccccc2)cc1C,/,/,67,/
O=C(Nc1ccccc1Oc1ccccc1)c1cccc([N+](=O)[O-])c1,.,.,.,.
O=C(/C=C/Sc1ccccc1)c1ccc(Cl)cc1,.,.,.,.
Cc1nc2ccc(S(=O)(=O)Nc3cccc(-c4nc5cccnc5s4)c3)cc2s1,.,.,72,.
Cc1cc(C)c(CSc2ncnc3nc[nH]c23)c(C)c1,/,/,69.4,/
COc1cc(Cl)c(C)cc1NC(=O)CN(C)Cc1cccc(OC)c1OC,/,/,59.2,/
Cc1ccc(NC(=O)CCCN2C(=O)/C(=C/C=C/c3ccccc3)SC2=S)cc1,2.4,.,.,/
COc1ccc(Sc2cc(C(F)(F)F)nc(-c3ccccn3)n2)cc1,.,.,62,.
CCC(NC(=O)NCc1ccc2c(c1)OCO2)(C(F)(F)F)C(F)(F)F,.,.,.,-3.4
Cc1ccc(C(=O)NNC(=O)C2CCCN(c3ncccn3)C2)cc1 (centres undefined),.,.,.,6.6
O=C(Cn1c(=O)oc2ccccc21)N1CCOCC1,/,/,.,/
Cc1ccc2nc(-c3ccc(NC(=S)NC4CC(C)(C)NC(C)(C)C4)cc3)sc2c1,/,/,60,/
Cn1c(C(=O)N2CCN(c3ccc([N+](=O)[O-])cc3)CC2)cc2c(=O)[nH]c3ccccc3c21,/,/,.,/
Cn1nc(C(F)(F)F)c2cc(NC(=O)OCc3ccc(F)cc3)sc21,.,.,78.7,.
CCOc1ccc2nc(NC(=O)C3CCN(S(=O)(=O)c4cnc[nH]4)CC3)sc2c1,.,.,.,.
O=C(c1ccco1)N(Cc1cccc([N+](=O)[O-])c1)c1ccc(Br)cc1,/,/,.,/
CC(=O)N1N=C(c2ccc(Br)cc2)CC1c1cn(C)c2ccccc12 (centres undefined),.,.,74.2,/
COc1cccc(NC(=S)NCCC(c2ccccc2)c2ccccc2)c1,.,.,76,.
Cc1ccc(Nc2nc(Nc3ccc(C)cc3)nc(SC3=NCCS3)n2)cc1,3.5,4.2,.,/
COc1ccc(-c2nc(CS(=O)(=O)CC(=O)NCCc3cc(OC)ccc3OC)c(C)o2)cc1,.,.,.,.
SMILES,PTEN del growth,bCat KO growth,WT yeast gro inh,hDAT+cocaine
CCC(=O)N1CCc2cc(Br)cc(S(=O)(=O)Nc3c(C)n(C)n(-c4ccccc4)c3=O)c21,/,/,.,/
COCOc1ccc(C2CC(=O)c3c(OCOC)cc(OCOC)cc3O2)cc1 (centres undefined),/,/,/,.
CCN(CC(=O)NC1CCS(=O)(=O)C1)S(=O)(=O)c1cccc(C(C)=O)c1 (centres undefined),/,/,.,/
COc1cc(/C=C/C(=O)OCC(=O)Nc2cc(C(F)(F)F)ccc2N2CCOCC2)ccc1O,.,.,.,/
CCOC(=O)C(C)Sc1ccc2nnc(CCNS(=O)(=O)c3ccc(C)cc3)n2n1 (centres undefined),/,/,.,/
Cc1cc(C)c2nc(N3CCCC(C(=O)NCCCN4CCOCC4)C3)sc2c1 (centres undefined),.,.,.,.
COc1cc(/C=N/n2cnnc2)ccc1OCc1ccccc1,.,.,64,.
Cc1c(C(=O)c2ccc(Cl)cc2Cl)cnc2cc3c(cc12)OCO3,.,.,.,-8.5
CCCCCc1cc(=O)oc2c(C(CCN3CCCCC3)c3cc(OC)c(OC)c(OC)c3)c(OC)cc(OC)c12 (centres undefined),/,/,/,.
O=C(NC(Nc1nc2ccc([N+](=O)[O-])cc2s1)(C(F)(F)F)C(F)(F)F)c1cccnc1,3.0,2.2,.,/
COC(=O)COc1ccc(C)cc1-n1nc2ccccc2n1,/,/,74,/
O=C(Nc1ccc2snnc2c1)N1CCSCC1,.,.,.,.
COc1cccc(/C=N/Nc2ncnc(Cl)c2N)c1O,3.1,.,.,/
Cc1cccc(OCC(O)Cn2c(=N)n(CCN3CCCCC3)c3ccccc32)c1 (centres undefined),1.5,1.9,.,.
CC(C)(C)CC(C)(C)Nc1c(-c2ccc(O)cc2)nc2cnccn12,/,/,/,.
CCOc1ccc(NC(=O)c2ccco2)cc1,.,.,.,.
